# Rows were chosen to be rich in hits. Some 19% of all compounds tested hit in one or more screens of this group.
# DT40 TDP1 CPT: growth inhibition of DT40 Tdp1-/-;hTDP1 cells with camptothecin (screen for TDP1 inhibitors) | chicken DT40 Tdp1-/-;hTDP1 cells + 20 nM CPT, ATP luminescence, 48 h | Potency, µM (doses to about 46.2 µM), for inactives: at the top dose activity change, negative = growth inhibition, hits mostly inhibitors | 420,000 compounds, 12% hits; further: potency means the concentration at half of the fitted maximal effect; nearly all actives have a fitted effect of over 55% in size
#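 Chicken DT40 Tdp1-/- cells complemented with human TDP1, 400 cells/well, exposed to compounds plus 20 nM camptothecin for at least 48 h at 37 C; viability read as ATP content by CellTiter-Glo luminescence.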
# HT1080 IDH1KD tx: toxicity to HT-1080 IDH1 knockdown cells (counter line) | HT-1080 IDH1 knockdown viability, ATP luminescence, 48 h | Potency, µM (top dose mostly 46.1 µM), for inactives: at the top dose activity, negative = toxicity, hits mostly cytotoxic | 360,000 compounds, 2% hits;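 further: potency means the concentration at half of the fitted maximal effect; 0% = DMSO wells and -100% = cell-free medium wells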
#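 Cytotoxicity counter-line: IDH1KD HT-1080, 48 h, CellTiter-Glo. Curves classed by r2, magnitude and activity.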
# DT40 TDP1 no CPT: qHTS for Inhibitors of human tyrosyl-DNA phosphodiesterase 1 (TDP1): qHTS in cells in absence of CPT; DT40 Tdp1-/- hTDP1 cells, no CPT, ATP luminescence, 48 h; Potency, µM (titrated, usually from 46.2 µM), without a hit: top-dose activity change, negative = growth inhibition, hits mostly inhibitors; 420,000 compounds, 15% hits; AID 686978, 2013; further: potency means the concentration at half of the fitted maximal effect; nearly all actives have a fitted effect of over 55% in size
#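 Growth of hTDP1-complemented DT40 Tdp1-knockout cells is measured by ATP luminescence after at least 48 hr compound exposure at 37 °C, with DMSO substituting for the 20 nM CPT used in the parallel screen.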
# HT1080-NT tox: kills 2HG-producing HT-1080-NT fibrosarcoma cells; HT-1080-NT fibrosarcoma viability, CellTiter-Glo ATP luminescence, 48 h; Potency, µM (top dose mostly 46.1 µM), for the others: at the top dose activity, negative = less viability, hits mostly cytotoxic; 360,000 compounds, 1.6% hits; AID 686970;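 further: NT is the 2HG producing partner of a matched IDH1 knockdown line; potency means the concentration at half of the fitted maximal effect; 0% = DMSO-treated cells and -100% = media-only wells without cells; nearly all actives have a fitted effect of over 55% in size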
#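 HT-1080-NT fibrosarcoma cells (2HG-overproducing), 750 cells/well in RPMI with 5% FBS, dosed after 2 h and incubated 48 h at 37C. CellTiter-Glo luminescence normalized to DMSO and no-cell wells; concentration-response curves fitted and classed.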
# IL1B secr inh: inhibitors of inflammasome signaling (IL-1 beta secretion). AID 743279. THP-1 LPS/ATP IL-1B secretion, AlphaLISA, 16 h; stronger effect = lower value. 360,000 compounds, 4.7% hits. activity change, % at 57.5 µM; in the data active means activity change below about -50%; inconclusive means mostly about -30% to -49%
#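 THP-1 cells pretreated 1 hr with compounds (up to 57.5 uM final), then stimulated with LPS (250 ng/mL final) plus ATP (1.25 mM final); secreted IL-1B measured by AlphaLISA after 16 hr, decreased signal indicating inhibition.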
# Starred values were filed as active, the others as inactive; ? = inconclusive; nt = not tested or not shown. Unless noted, the call rests on the fitted dose curve; in most records, active means well fitted curve in the direction sought with a large enough effect; inconclusive means small, poorly fitted or top-dose-only effect, or another doubt; inactive means no such curve, though single readings can be large; an effect the other way counts as inactive or inconclusive. Unless noted, on the % scale 0 is the no-effect control and ±100 the full control effect.
SMILES,DT40 TDP1 CPT,HT1080 IDH1KD tx,DT40 TDP1 no CPT,HT1080-NT tox,IL1B secr inh
CC(C)COc1ccc(CN=C(N)N=C(N)N)cc1Cl,6.5µM*,?,4.1µM*,?,?
COc1cc(-c2[nH]ncc2CN2CCc3sccc3C2)cc(OC)c1OC,15µM*,2%,10µM*,0%,42
CCOC(=O)c1csc(NC(=O)C2=COCCO2)n1,0%,1%,16%,0%,0
CCN1C(=O)N[C@@H](c2ccccc2)[C@H](C(=O)OC)[C@H]1C,4%,2%,-7%,19%,1
Fc1ccc(Nc2ncnc3onc(-c4ccc(Cl)cc4)c23)cc1Cl,?,nt,18µM*,nt,nt
CCc1c(-c2ccccc2)[n+](=O)c2c(n1[O-])CCC2,2%,13%,-22%,20%,13
Fc1c(F)c(F)c(N/N=C/c2c[nH]c3ccccc23)c(F)c1F,?,-20%,?,-3%,-87*
CN1CCN(C(=O)OCCOCCOC(=O)N2CCN(C)CC2)CC1,7%,3%,8%,3%,1
O=C(Nc1cccc(C(F)(F)F)c1)c1cc2c(=O)c3ccccc3oc2nc1C(F)(F)F,?,2%,29µM*,-4%,-1
COc1ccc(CC(N)c2csc(Nc3cccc(OC)n3)n2)cc1 (stereo not given),15µM*,-25%,13µM*,26µM*,0
CCS(=O)(=O)N1CCC(C(=O)Nc2cc(Cl)ccc2O)CC1,2%,0%,?,1%,-1
CC(C)N(C(=O)CN1CCC(c2nc3ccccc3[nH]2)CC1)C(C)C,-2%,-1%,-28%,-3%,-4
O=C1CN(c2nc3nonc3nc2N2CCCCC2)CCN1,-4%,1%,13%,-3%,-16
CCOC(=O)c1cc(C(=O)OCC)c(=O)[nH]c1N1CCCC1,-29%,0%,?,1%,14
CCCC(=O)Nc1nc2ccc3nc(C)sc3c2s1,-24%,14%,?,13%,-6
Cc1ccc(-c2ccc(CN3C(CC(C)C)C(=O)N(Cc4cn(CCC5OCCO5)nn4)CCS3(=O)=O)cc2)cc1 (stereo not given),15µM*,18µM*,13µM*,18µM*,-21
O=C(C1=C[C@@H](c2ccc3c(c2)OCO3)C[C@@H](OCc2ccc(CO)cc2)O1)N1CCOCC1,-1%,17%,-12%,12%,-9
COC(=O)[C@@]12C[C@@H](CC(=O)NCC34CC5CC(CC(C5)C3)C4)C(=O)N(Cc3ccco3)C1=CCC(C)(C)C2,16µM*,?,15µM*,21µM*,3
CCC(=O)Nc1nnc(SCC(=O)NCCc2ccc(OC)c(OC)c2)s1,-7%,3%,-12%,3%,8
Cc1ccc(C)c(CN2C(=O)c3ccccc3S(=O)c3ccc(C(=O)NCCC4=CCCCC4)cc32)c1 (stereo not given),15µM*,nt,16µM*,nt,nt
Cc1ccc(C(=O)N/C(=C/c2ccc(-c3ccc([N+](=O)[O-])cc3)o2)C(=O)NCCCN(C)C)cc1,21µM*,?,21µM*,23µM*,nt
OC(c1ccccc1)c1ncc(-c2ccc(Oc3ccccc3)cc2)[nH]1 (stereo not given),23µM*,-27%,18µM*,?,-4
O=C(NCc1ccc(Cl)cc1)c1ccc(Br)o1,?,10%,-30%,1%,-11
CC(=O)Nc1ccc(OCCOc2ccc(/C=C3/C(=N)N4C=CSC4=NC3=O)cc2)cc1,21µM*,0%,10µM*,4%,54
Cc1ccc(CCNC(=O)CCn2nc(-c3ccc(Cl)cc3)ccc2=O)cc1,?,nt,23µM*,nt,nt
SMILES,DT40 TDP1 CPT,HT1080 IDH1KD tx,DT40 TDP1 no CPT,HT1080-NT tox,IL1B secr inh
Cc1cccc(C)c1NC(=O)CN1CCN(CC(=O)NCC2(N3CCCCC3)CCCCC2)CC1,-3%,1%,12%,6%,-14
CCCCN1C(=N)N([C@@H](C)CN2CCC[C@H]2CN2C(N)=NC[C@H]2CC(C)C)C[C@H]1Cc1ccccc1,16µM*,-4%,?,5%,-54*
Oc1ccccc1C(=S)N1CCN(c2cccc(Cl)c2)CC1,23µM*,-18%,?,-12%,-97*
O=C(O)C1=CC[C@@H](c2ccc(Cl)cc2)N(S(=O)(=O)c2ccc(Cl)cc2)C1,-9%,1%,-18%,3%,15
CC(/C=N/NC(=O)c1cc(-c2ccc(Cl)cc2)nc2ccccc12)=C\c1ccco1,2.9µM*,0.82µM*,3.3µM*,?,3
CCc1cc(=O)oc2cc(C)cc(OC(C)C(=O)NCCCn3ccnc3)c12 (stereo not given),-2%,20%,24%,4%,-10
COc1ccc(S(=O)(=O)N2CCCCC2)cc1NC(=O)CN(Cc1ccco1)Cc1ccco1,?,-8%,?,-16%,-51*
CCOc1ccc(CCNC(=O)c2cc3sccc3n2C)cc1OCC,16µM*,-2%,10µM*,1%,-6

# Screening data as filed in PubChem BioAssay.
